Assay outcomes from PubChem.
HEK cytotox: Cytotoxic Profiling in HEK 293 Cell Line of Diverse Libraries Using Quantitative High-Throughput Screening. HEK 293 viability, ATP luminescence (CellTiter-Glo), 48-72 h. Potency, µM (doses to about 115 µM), for the others: at the highest dose activity change, negative = cytotoxicity, hits mostly inhibitors. hit rate 6.6% among 94,000; further: nearly all actives have a fitted effect of over 60% in size
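CellTiter-Glo luminescence (cellular ATP) was read after 48 or 72 hr of compound exposure at 37 degree Celsius. Cells were HEK 293 plated at 250 cells/well.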
3T3 cytotox: Cytotoxic Profiling in NIH 3T3 Cell Line of Diverse Libraries Using Quantitative High-Throughput Screening; NIH 3T3 viability, CellTiter-Glo ATP luminescence, 48-72 h; Potency, µM (top dose mostly 96.7 µM), for inactives: at the highest dose activity change, negative = cytotoxicity, hits mostly inhibitors; hit rate 4.3% among 94,000; AID 1345082, 2018; further: nearly all actives have a fitted effect of over 55% in size
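Cells were seeded at 400 per well, treated with pin-transferred compound, and kept 48 or 72 hr at 37 °C before CellTiter-Glo addition and luminescence imaging of cellular ATP.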
FLuc inh: Firefly luciferase inhibition profiling of diverse chemical library using quantitative high-throughput screening; purified P. pyralis luciferase, luminescence, biochemical; Potency, µM (doses to about 115 µM), usual class: inhibitors; hit rate 2.5% among 76,000; AID 1347043, 2019; further: nearly all actives have a fitted effect of over 65% in size
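Purified 10nM P. pyralis luciferase with 10uM D-luciferin and 10uM ATP in 50mM Tris acetate pH 7.5, 10mM Mg acetate, 0.01% Tween-20, 0.05% BSA. qHTS titration; luminescence read by CCD imager.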
hNpr1 antagonist: Natriuretic polypeptide receptor (hNpr1) antagonism - Primary qHTS; hit rate 1.6% among 76,000; HEK293 hNpr1 GloSensor cGMP, ANP-stimulated luminescence; Potency, µM (titrated, usually from 46.3 µM), inactives show at the top dose activity change, negative = inhibition, hits mostly inhibitors; calls by dose curve; further: nearly all actives have a fitted effect of over 60% in size
Target sequence (P16066 whole entry, looked up): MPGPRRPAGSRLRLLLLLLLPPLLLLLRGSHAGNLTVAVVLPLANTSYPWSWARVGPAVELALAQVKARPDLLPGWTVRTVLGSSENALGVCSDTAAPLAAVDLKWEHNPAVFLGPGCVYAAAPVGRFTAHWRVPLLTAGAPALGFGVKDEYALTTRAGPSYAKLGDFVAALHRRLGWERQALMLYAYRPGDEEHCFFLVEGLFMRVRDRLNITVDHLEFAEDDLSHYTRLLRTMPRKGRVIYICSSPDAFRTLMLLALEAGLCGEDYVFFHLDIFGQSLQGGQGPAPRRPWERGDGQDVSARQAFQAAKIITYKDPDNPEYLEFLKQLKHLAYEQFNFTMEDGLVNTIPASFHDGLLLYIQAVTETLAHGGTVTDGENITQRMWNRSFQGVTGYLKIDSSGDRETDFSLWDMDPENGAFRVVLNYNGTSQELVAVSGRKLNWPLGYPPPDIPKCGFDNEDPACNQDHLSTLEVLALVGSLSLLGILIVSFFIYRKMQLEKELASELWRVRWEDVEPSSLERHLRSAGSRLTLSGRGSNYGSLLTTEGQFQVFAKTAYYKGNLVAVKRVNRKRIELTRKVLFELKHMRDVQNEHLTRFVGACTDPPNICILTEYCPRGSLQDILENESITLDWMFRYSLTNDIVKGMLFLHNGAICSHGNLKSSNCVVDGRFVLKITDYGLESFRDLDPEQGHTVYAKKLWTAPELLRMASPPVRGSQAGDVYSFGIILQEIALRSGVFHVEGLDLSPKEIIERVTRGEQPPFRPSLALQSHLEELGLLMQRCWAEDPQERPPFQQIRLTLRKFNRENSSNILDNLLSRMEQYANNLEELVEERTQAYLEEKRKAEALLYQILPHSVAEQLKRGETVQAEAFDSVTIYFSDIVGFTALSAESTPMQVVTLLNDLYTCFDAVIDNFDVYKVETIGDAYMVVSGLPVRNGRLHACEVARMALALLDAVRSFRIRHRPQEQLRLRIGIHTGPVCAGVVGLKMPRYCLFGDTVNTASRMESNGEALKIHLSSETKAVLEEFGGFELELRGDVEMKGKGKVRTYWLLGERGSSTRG
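HEK293 cells stably expressing human Npr1 and cGMP GloSensor pGS-40F, loaded 2 h with 2% GloSensor reagent, given compound 30 min at room temperature. Luminescence read before and 20 min after 0.1 nM hNppA.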
* hit, by the source's call; i = inactive; u = inconclusive; x = no result given; ! = not confirmed by another sample; [ ] = another dose, or the depositor's remark. In the library only some 11% were active in any assay of this set; here they are far more common. Unless noted, the call rests on the fitted dose curve; in most records, active means well fitted curve in the direction sought with a large enough effect; inconclusive means small, poorly fitted or top-dose-only effect, or another doubt; inactive means no such curve, though single readings can be large; an effect the other way counts as inactive or inconclusive. On the % scale 0 is the no-effect control and ±100 the full control effect; potency means the concentration at half of the fitted maximal effect.

SMILES | HEK cytotox | 3T3 cytotox | FLuc inh | hNpr1 antagonist
O=[S+]([O-])(c1ccccc1)N1CCNc2cnc(Nc3cccc(F)c3)nc2C1 | 89.1µM* | u | i | u
COC(=O)[C@@H]1Cc2c([nH]c3ccccc23)[C@H]2C[C@@H](NCc3ccccc3)C[C@@H](c3ccccc3F)N21 | 25.1µM* | 25.1µM* | i | -25.3%
CN1C[C@@H]2CCCN3CCC[C@@H]([C@H]23)[C@H]1CCCC(=O)N1CCCCC1 | 7.5% | 0.2% | i | 2.1%
CC(C)N1C(=O)C(CC(=O)Nc2cccc(OC(F)(F)F)c2)=C2CCCCC21 (stereo unspecified) | u | u | i | -0.4%
Cc1ccc(Nc2ccnc(N3CCC(NC(=O)Cc4cccc(Cl)c4)CC3)n2)cc1 | 25.1µM* | 17.8µM* | x | x
CCc1ccc(NC(=O)Cn2c(N3CCC(C)CC3)nc(C)cc2=O)cc1 | 44.7µM* | u | i | u
CN(C)Cc1cn2c(=O)n(C)cc(-c3ccc(F)c(Cl)c3)c2n1 | u | u | i | 4.6%[70.6 µM]
O=C(C[C@@H]1CCNC[C@@H]1Cc1cc(COc2ccccc2)on1)NCc1cccs1 | u | u | i | -12.8%[70.6 µM]
O=C(CCc1ccccc1)N1C[C@@H](CO)[C@@H]2Oc3ccc(Cl)cc3[C@@H]21 | 79.4µM* | u | x | x
O=C1NC(=NC2CCCCC2)C2(CCCN(CC3CC3)C2)N1c1cc(F)cc(F)c1 (stereo unspecified) | 10µM* | 31.6µM* | x | x
Cc1cn2nc(C(=O)NCc3ccc(F)cc3)cc2c(N(C)Cc2ccccc2)n1 | u | u | i | 0.3%
CCOC(=O)c1cccc(NC(=O)c2ccc3c(c2)N(CC)C2CCCCCN2C3=O)c1 (stereo unspecified) | u | 20µM* | i | -24.2%
CCOC(=O)C1CCCN(C(=O)c2cc(-c3ccc(F)cc3)c3nncn3n2)C1 (stereo unspecified) | -25.9% | u | x | x
O=C(NC1CCCCC1)N[C@H]1CCN2C(=O)c3ccc(Cl)cc3NC(=O)[C@H]12 | 3.2%[172 µM] | -7.8%[138 µM] | i | -1.3%[70.6 µM]
O=C(c1ccco1)N1CCC[C@H]1c1nc(-c2ccccc2)no1 | -6.8% | u | i | -3.1%
O=C1CO[C@H]2CN(Cc3ccccc3F)C[C@H]2N1c1ccccc1 | 79.4µM* | u | i | -4.5%[70.6 µM]
O=c1[nH]c(C2CCCN(Cc3cccc(-c4cccs4)c3)C2)nc2ccc(F)cc12 (stereo unspecified) | 31.6µM* | 31.6µM* | i | u
Cc1cc(-c2nc(-c3c(C)noc3C)cc3c2cc(C)n3CCN(C)C)ccn1 | u | u | i | -5.2%[70.6 µM]
Cc1cc(-c2nc3ncccc3[nH]2)c(C)[nH]1 | u | u | 39.8µM* | -1.2%[70.6 µM]
COCCOCC1(CNC(=O)c2cnccn2)C[C@@H](O)[C@@H](O)C1 (stereo partly specified) | 4.2%[172 µM] | -6.3%[138 µM] | i | 5.9%[70.6 µM]
CN(C)c1ccc(CN2CC[C@H](c3nc4cc(Cl)ccc4o3)C2)cc1 | u | 112µM* | u | u
CNC(=O)c1cc(C)nc2onc(C3CCCN3C(=O)c3ccc(OC)cc3)c12 (stereo unspecified) | -16.9% | -17.2% | x | x
O=C(NC1CC1)c1nc(-c2ccc(F)cc2)c2ccccn12 | 89.1µM*! | u | i | -1.2%[70.6 µM]
c1ccc(-c2cn3c(n2)CO[C@@H](CNCc2ccc4ccccc4n2)C3)cc1 | u | u | i | -6.8%[70.6 µM]
CCC1Oc2ccc(NC(=O)c3ccccc3F)cc2CN(Cc2ccccc2F)C1=O (stereo unspecified) | u | u | i | -3.3%
SMILES | HEK cytotox | 3T3 cytotox | FLuc inh | hNpr1 antagonist
Cc1nn(-c2ccccc2)c(C)c1[C@@H]1C=C[C@@H](NC(=O)c2ccco2)C1 | u | u | i | 35.5µM*
O=[S+]([O-])(NC1CN(c2ccnc3ccnn23)C1)c1ccccc1 | -27.8%[172 µM] | u | x | x
O=C(C1CCCN1C(=O)c1cccc(-c2cccnc2)c1)N1CCN(c2ncccn2)CC1 (stereo unspecified) | -13.6% | -18.1% | x | x
CC(C)NC(=O)c1ccc2nnc(-c3cncc(Cl)c3)n2c1 | i | -9.6%[138 µM] | x | x
COc1ccc(C2Cn3nnc(-c4noc(-c5ccc[nH]5)n4)c3CO2)cc1 (stereo unspecified) | u | u | i | 8.1%
Cc1ccccc1-c1nccc2c(=O)cc(-c3cccnc3)oc12 | 112µM* | 25.1µM* | i | 4.2%[70.6 µM]
COCCCNC(=O)[C@@H]1Cc2cn(Cc3nccn3C)c3cccc(c23)[C@H](CC(C)C)N1 | u | -40.7%[174 µM] | i | -2.6%[70.6 µM]
CCN1C(=O)C2(CCN(S(=O)(=O)CC)CC2)c2ccccc21 | 1.4% | i | i | 2.7%
CC(=O)N1CCN(c2cc(-c3noc([C@@H]4CCCN4Cc4ccc(N(C)C)cc4)n3)ccn2)CC1 | 17.8µM* | -29.5% | i | -0.7%
O=C(NCC1CC1)c1nc2c(o1)CCN(Cc1ccc3[nH]ccc3c1)CC2 | u | u | i | 1.7%[70.6 µM]
c1ccc(-c2cc(CC3(NCC4CCCCC4)COC3)no2)cc1 | 100µM* | u | i | u
O=C(NCC1CC1)C1CCN(c2nccc(Nc3ccccc3F)n2)CC1 | u | -29.4% | x | x
CC(C)NC(=O)N1CCCC(c2nn(C)c(=O)n2Cc2ccccc2)C1 (stereo unspecified) | -7.2% | -15.4% | x | x
COCC(=O)NC1CCC12CCN(C(=O)Nc1ccc3c(c1)OCCO3)CC2 (stereo unspecified) | -22.9% | u | 44.7µM* | -10.1%
COc1ccc(F)cc1-c1cccc(C(=O)NCC(=O)NCCc2cccc(F)c2)c1 | 39.8µM* | u | x | x
CCN(CC1CCN(C2CCN(C)CC2)CC1)C(=O)c1ccc(-c2ccccc2)cc1 | 22.4µM* | 28.2µM* | i | 7.0%
CCNC(=O)N[C@@H]1C=C[C@@H](c2c(C)nn(-c3ccc(OC)cc3)c2C)C1 | u | 50.1µM* | u | 10µM*
O=C(NC1CCCCC1)c1ccc2nnc(-c3cccc(C(F)(F)F)c3)n2c1 | 31.6µM* | u | x | x
O=C(NCC1CC1)c1cccc(OC2CN(Cc3ccc(F)cc3Cl)C2)c1 | u | 39.8µM* | i | u
COC1CN(c2cccc(F)c2)C12CCN(C(=O)NCCc1ccccc1)CC2 (stereo unspecified) | 50.1µM* | u | i | 2.6%
CNC(=O)c1cccc(-c2cnc3[nH]cc(CC(=O)NCC(C)C)c3c2)c1 | u | 35.5µM* | i | 0.6%[70.6 µM]
CS(=O)(=O)N1CCC(c2nc(CCOCC3CC3)no2)C1 (stereo unspecified) | i | 2.8% | x | x
CCOC(=O)[C@H]1C[C@]2(CCCCN(CCOC)C2=O)N(C(C)=O)[C@H]1c1ccco1 | 31.6µM* | u | x | x
O=C(Nc1ccc(F)c(Cl)c1)N1CCCC(Cn2c(C3CC3)nc3cccnc32)C1 (stereo unspecified) | u | u | i | -19.6%
